# In all, about 52,000 compounds went through this assay and about 1,700 (3.3%) were called active. The sample holds actives, similar compounds and a random draw of the others, so the mix is not that of the screen. No stated cut-off is given here; in the data, active means survival mostly below about 52% (no sharp cut-off); inactive means mostly above about 56%.
# System: Wild type
# Test: S. aureus survival, RN4220 and DeltatarO strains – OD600, teichoic acid synthesis inhibitors, primary screen (AID 463173)
# Settings: S. aureus RN4220 wild type/DeltatarO growth, OD600, 18 h, hits give low values, concentration not given here
row,SMILES,survival
1,Cc1cccc(NC(=O)Cn2cc(C(=O)c3ccccc3)c3ccccc32)c1C,71% (inactive)
2,CCCCc1nn2c(=O)cc(COC(=O)Cc3ccccc3)nc2s1,84% (inactive)
3,Cc1cccc(CN2CCN(C(=O)COc3ccccc3)CC2)c1,108% (inactive)
4,CC(=O)N1CC(=O)Nc2ccc(F)cc2C1c1ccccc1 (configuration not stated),82% (inactive)
5,O=C1NC(=O)N(Cc2ccco2)C(=O)/C1=C\c1ccco1,111% (inactive)
6,Cc1cccc(-n2nc(C)c3c2NC(=O)CSC3c2ccccc2Cl)c1 (configuration not stated),64% (inactive)
7,O=C(COc1ccc(Br)cc1)Nc1ccc(Cl)cc1C(=O)c1ccccc1,72% (inactive)
8,COC(=O)c1ccc(NC(=O)c2cccn(Cc3ccccc3C)c2=O)cc1,88% (inactive)
9,CCOc1ccc2nc(NC(=O)c3cccn(Cc4ccc(C)cc4)c3=O)sc2c1,76% (inactive)
10,O=C(Nc1ccc(Br)cc1C(=O)c1ccccc1)c1ccccc1,-1% (active)
11,Cc1oc(-c2ccc(Cl)cc2)nc1CN1C(=O)CN=C(c2ccccc2)c2ccccc21,80% (inactive)
12,COc1ccccc1-n1c(/C=C/c2ccccc2)nc2ccccc2c1=O,80% (inactive)
13,COc1ccc(CNCC(=O)N2CCC3(CC2)OCCO3)cc1,107% (inactive)
14,Cn1c(=O)n(C)c2cc(CNCCc3ccc(F)cc3)ccc21,86% (inactive)
15,O=C(COc1ccccc1)N1CCN(Cc2ccc(Br)cc2)CC1,100% (inactive)
16,Cc1ccc(C)c(CN2C(=O)c3ccccc3Sc3ccc(C(=O)N4CCC5(CC4)OCCO5)cc32)c1,14% (active)
17,CC(C)C(=O)c1cn(Cc2ccccc2C#N)c2ccccc12,115% (inactive)
18,Cn1cc(C=C(C#N)C#N)c2ccccc21,114% (inactive)
19,Cc1ccccc1-n1c(/C=C/c2ccccc2F)nc2ccccc2c1=O,7% (active)
20,O=C(Nc1ccc2c(c1)OCO2)c1cccn(Cc2ccc(F)cc2)c1=O,59% (inactive)
21,CCOC(=O)c1ccc(NC(=O)c2sc3nc4c(cc3c2N)N2CCC4CC2)cc1,84% (inactive)
22,Cc1ccc(NC(=O)N(Cc2ccc3c(c2)OCO3)C2CCN(Cc3ccccc3)CC2)cc1Cl,133% (inactive)
23,CSc1nc2ccccc2c(=O)n1-c1ccccc1C,107% (inactive)
24,N#Cc1cc2c(nc1SCC(=O)Nc1ccc(F)c(Cl)c1)C1CCN2CC1,-2% (active)
25,O=c1c2ccccc2nc(/C=C/c2ccccc2)n1-c1ccccc1F,97% (inactive)

row,SMILES,survival
1,CCOc1ccc(CC2(CCc3ccncc3)C(=O)NC(=O)NC2=O)cc1,96% (inactive)
2,CC(C)(C)c1ccc(OCC(=O)Nc2ccc(Cl)cc2C(=O)c2ccccc2)cc1,63% (inactive)
3,Nc1c(C(=O)Nc2ccc(Cl)c(C(F)(F)F)c2)sc2nc3c(cc12)N1CCC3CC1,1% (active)
4,O=C(Nc1ccccc1)N(Cc1ccc2c(c1)OCO2)C1CCN(Cc2ccccc2)CC1,78% (inactive)
5,O=c1c2ccccc2nc(/C=C\c2ccccc2F)n1-c1ccc(O)cc1,73% (inactive)
6,Cc1ccc(Cl)cc1NC(=O)N(Cc1ccc2c(c1)OCO2)C1CCN(Cc2ccccc2)CC1,14% (active)
7,COc1ccccc1C1SCC(=O)Nc2c1c(C)nn2-c1cccc(C)c1 (configuration not stated),-10% (active)
8,Nc1c(C(=O)Nc2cccc(Br)c2)sc2nc3c(cc12)N1CCC3CC1,63% (inactive)
9,CN(C)c1ccc(NC(=O)c2sc3nc4c(cc3c2N)N2CCC4CC2)cc1,114% (inactive)
10,CCc1cc2c(s1)NC(=O)CN=C2c1cccs1,112% (inactive)
11,O=c1c2ccccc2nc(/C=C\c2ccc(F)cc2)n1-c1ccccc1F,71% (inactive)
12,O=C(Nc1ccc(Cl)cc1C(=O)c1ccccc1)c1ccccc1Br,5% (active)
13,COc1ccc(CN2CCNCC2)cc1,98% (inactive)
14,Cc1ccc(OCC(=O)Nc2ccc(Cl)cc2C(=O)c2ccccc2)cc1C,75% (inactive)
15,N#Cc1cc2c(nc1SCC(=O)Nc1ccc(Cl)c(C(F)(F)F)c1)C1CCN2CC1,2% (active)
16,N#Cc1cccc(NC(=O)CSc2nc3c(cc2C#N)N2CCC3CC2)c1,76% (inactive)
17,Cc1cc(NC(=O)c2cccn(Cc3cccc(Cl)c3)c2=O)no1,72% (inactive)
18,CCC(C)N1CCN(Cc2ccccc2)CC1 (configuration not stated),111% (inactive)
19,O=S1(=O)N(Cc2ccccc2)CCCN1Cc1ccc(F)cc1Cl,76% (inactive)
20,CSc1ncc(C(=O)Nc2ccc(Cl)cc2C(=O)c2ccccc2)c(C)n1,88% (inactive)
21,O=S1(=O)N(Cc2ccccc2)CCCN1Cc1cccc(Cl)c1,78% (inactive)
22,CC(C)(C)c1ccc(C(=O)Nc2ccc(Cl)cc2C(=O)c2ccccc2)cc1,3% (active)
23,Cc1cccc(-c2nc(CN3C(=O)CN=C(c4ccccc4)c4ccccc43)c(C)o2)c1,2% (active)
24,COc1ccc(-c2nc(CN3C(=O)CN=C(c4ccccc4)c4ccccc43)c(C)o2)cc1OC,96% (inactive)
25,COc1ccc(NC(=O)CCc2nc(C3=CCN(Cc4cccc(Cl)c4)CC3)no2)cc1OC,76% (inactive)

row,SMILES,survival
1,Cc1ccccc1-n1c(/C=C/c2ccc(N(C)C)cc2)nc2ccccc2c1=O,7% (active)
2,COc1ccc(-n2c(/C=C\c3ccccc3F)nc3ccccc3c2=O)c(OC)c1,68% (inactive)
3,O=C(Nc1ccc(Br)cc1C(=O)c1ccccc1Cl)c1ccccc1F,76% (inactive)
4,Cc1cc(-n2c(/C=C/c3ccc(Br)s3)nc3ccccc3c2=O)ccc1Br,66% (inactive)
5,Nc1c(C(=O)Nc2ccc(F)c(Cl)c2)sc2nc3c(cc12)N1CCC3CC1,105% (inactive)
6,O=C1CN=C(c2ccccc2Cl)c2cc(Cl)ccc2N1Cc1cccc(Cl)c1,128% (inactive)
7,Cc1ccc(NC(=O)N(Cc2ccc3c(c2)OCO3)C2CCN(Cc3ccccc3)CC2)cc1C,-1% (active)
8,N#Cc1cc2c(nc1SCC(=O)Nc1cccc(F)c1)C1CCN2CC1,-3% (active)
9,CC(c1ccccc1F)n1cc(C(=O)NC2CCCC2)nn1 (configuration not stated),103% (inactive)
10,Cc1cccc(Cn2cccc(C(=O)Nc3nnc(C)s3)c2=O)c1,71% (inactive)
11,COc1cccc(-n2c(/C=C\c3ccc(Cl)cc3)nc3ccccc3c2=O)c1,48% (inactive)
12,Cc1ccc(Cn2cccc(C(=O)Nc3cc(C)on3)c2=O)cc1,81% (inactive)
13,COc1cc(OC)cc(C(=O)Nc2ccc(Cl)cc2C(=O)c2ccccc2Cl)c1,139% (inactive)
14,COc1ccc(-c2nc(CN3C(=O)CN=C(c4ccccc4)c4ccccc43)c(C)o2)cc1,93% (inactive)
15,CCOc1nc(NCc2ccco2)nc(N2CC3CC(C2)c2cccc(=O)n2C3)n1 (configuration not stated),104% (inactive)
16,CCCc1nc(SC)ncc1C(=O)Nc1ccc(Cl)cc1C(=O)c1ccccc1,84% (inactive)
17,O=C(Nc1ccc2c(c1)OCO2)c1cccn(Cc2cccc([N+](=O)[O-])c2)c1=O,77% (inactive)
18,COc1ccc(CC2C(=O)N(C)C(=O)N(C)C2=O)cc1,112% (inactive)
19,O=C1NC(=O)C(C(CC(=O)c2ccccc2)c2ccccc2)C(=O)N1 (configuration not stated),116% (inactive)
20,Cc1c(C(c2ccc(Br)cc2)c2c(O)c3ccccc3oc2=O)c(=O)n(-c2ccccc2)n1C (configuration not stated),69% (inactive)
21,COc1ccccc1NC(=O)N(Cc1ccc2c(c1)OCO2)C1CCN(Cc2ccccc2)CC1,78% (inactive)
22,N#Cc1cc2c(nc1SCC(=O)Nc1ccc(C(F)(F)F)cc1)C1CCN2CC1,0% (active)
23,O=C(Nc1ccc(Cl)cc1C(=O)c1ccccc1)c1cc(Cl)cc(Cl)c1,140% (inactive)
24,N#Cc1cc2c(nc1SCC(=O)Nc1cccc(C(F)(F)F)c1)C1CCN2CC1,0% (active)
25,N#CC(C#N)=Cc1cc(Br)cs1,94% (inactive)

row,SMILES,survival
1,O=C(Nc1ccc(Br)cc1C(=O)c1ccccc1Cl)c1ccc(Br)cc1,136% (inactive)
2,CCCSc1nc2ccccc2c(=O)n1-c1ccccc1OC,-1% (active)
3,COc1cccc(-n2c(/C=C/c3cccc(C)c3)nc3ccccc3c2=O)c1,0% (active)
4,O=c1c2ccccc2nc(/C=C/c2ccccc2F)n1-c1cccc(O)c1,11% (active)
5,Cc1cccc(-n2c(/C=C/c3c(C)[nH]c4ccccc34)nc3ccccc3c2=O)c1,108% (inactive)
6,CCCCn1c(=O)c(C(=O)NC)c(O)c2ccccc21,112% (inactive)
7,COc1ccc(C(=O)Nc2ccc(Cl)cc2C(=O)c2ccccc2)c(OC)c1,-2% (active)
8,CN1CCc2c(C#N)c(Cl)nc(NCc3ccccc3)c2C1,103% (inactive)
9,O=C(c1ccc2c(c1)N(Cc1ccc(F)cc1Cl)C(=O)c1ccccc1S2)N1CCC2(CC1)OCCO2,78% (inactive)
10,NC(=O)CN1C2CCC1CC(NC(=O)C1CC1)C2 (configuration not stated),103% (inactive)
11,CCOc1ccc(-n2c(/C=C/c3ccccc3)nc3ccccc3c2=O)cc1,136% (inactive)
12,O=C(CN1C(=O)CN=C(c2ccccc2)c2ccccc21)Nc1cccc(C(F)(F)F)c1,48% (inactive)
13,O=c1[nH]c2ccccc2c(=O)n1-c1ccc(Cl)c(Cl)c1,91% (inactive)
14,Cc1ccccc1-n1c(/C=C/c2ccc(O)cc2)nc2ccccc2c1=O,48% (inactive)
15,CCOC(=O)c1ccc(NC(=O)CSc2nc3c(cc2C#N)N2CCC3CC2)cc1,84% (inactive)
16,CCc1ccc(OCC(=O)N2CCN(CCc3ccccn3)CC2)cc1,83% (inactive)
17,Nc1c(C(=O)Nc2ccc(Cl)cc2)sc2nc3c(cc12)N1CCC3CC1,95% (inactive)
18,CCC(N)C(=O)c1ccc(Cl)cc1 (configuration not stated),105% (inactive)
19,COC(=O)C1=C(C)OC(N)=C(C#N)C12C(=O)Nc1ccc(C)cc12 (configuration not stated),96% (inactive)
20,Cc1cccc2sc(NC(=O)c3cccn(Cc4ccccc4)c3=O)nc12,78% (inactive)
21,Nc1c(C(=O)Nc2ccc(OC(F)(F)F)cc2)sc2nc3c(cc12)N1CCC3CC1,167% (inactive)
22,Nc1c(C(=O)Nc2ccc(Br)cc2F)sc2nc3c(cc12)N1CCC3CC1,134% (inactive)

# From PubChem BioAssay AID463173 (ICCB-Longwood Screening Facility, Harvard Medical School, 2010)
